# Measured values as given in PubChem BioAssay (EPA / NIEHS).
# Where “and” joins values, the source holds several entries; their conditions need not be identical. Equal entries are not always repeated. Where a structure was tested more than once in an assay, its records may differ in their call. Calls of active or inactive are those of the source. The calls were made as follows: active = hit-call score of the fitted dose curve at least 0.9, where 1 is the maximum; inactive = score below 0.9.
# Read-out: Collagen I, COL1A1 (gene 1277)
# Experiment: BSK_hDFCGF_CollagenI: BioMAP Diversity Plus: hDFCGF Assay for Collagen I Biomarker Activity (AID 2284250)
# Conditions: primary human foreskin fibroblasts
# Protocol: BSK_hDFCGF is a cell-based, multiplexed-readout assay that uses foreskin fibroblast, a human skin primary cell, with measurements taken at 24 hours after chemical dosing in a 96-well plate.BSK_hDFCGF_CollagenI is an assay component measured in the BSK_hDFCGF assay. It measures Collagen I antibody related to regulation of gene protein expression using ELISA technology.Data from the assay component BSK_hDFCGF_CollagenI was analyzed at the endpoint, BSK_hDFCGF_CollagenI, in the positive analysis fitting direction relative to DMSO as the negative control and baseline of activity. Using a type of binding reporter, gain or loss-of-signal activity can be used to understand protein changes. To generalize the intended target to other relatable targets, this assay endpoint is annotated to the 'cell adhesion molecules' intended target family, where the subfamily is 'collagen'.
# The levels of cell surface (or secreted, indicated by the prefix "s") biomarker endpoints were measured by ELISA. Overt cytotoxicity to cells in confluent adherent cultures (all systems other than the BT system) was assessed by measuring total protein levels using sulforhodamine B (SRB) staining in parallel cultures at the time of biomarker measurements, indicated as SRB endpoints. For proliferation assays for adherent cell types, individual cell types are cultured at sub-confluence and relative cell numbers quantified by SRB staining at time points optimized for each system (48 h: 3C and CASM3C systems; 72 h: BT and HDF3CGF systems; 96 h: SAg system). SRB was performed by staining cells with 0.1% SRB after fixation with 10% TCA and reading wells at 560 nm.Viability and proliferation of PBMC (T cells) was quantified by Alamar Blue reduction for the SAg and BT systems. For PBMC viability (referred to as PBMC Cytotoxicity within the assay endpoint names), cells were plated (75,000/well in a 96-well plate) and then chemical samples added for 1 h before addition of activators, SEB and TSST-1 (20 ng/mL final concentration each). Cells were incubated for 90 h. Then, Alamar Blue (20 uL/well) (Invitrogen, Cat DAL1100) was added for 6 h, and the plates were read with a fluorescence microplate reader at 546/580 nm (excitation/emission). For PBMC proliferation, cells were plated and activated as above but incubated for only 16 h prior to addition of Alamar Blue. Plates were read after 6 h.
SMILES,outcome,AC50
COC(=O)CCC(F)(F)C(F)(F)C(F)(F)C(F)(F)F,inactive,–
O=C(O)C(F)(OC(F)(F)C(F)(OC(F)(F)C(F)(F)C(F)(F)F)C(F)(F)F)C(F)(F)F (stereo not given),inactive,–
OCC(F)(F)C(F)(F)C(F)(F)F,inactive,–
O=C(O)C(F)(F)C(F)(F)C(F)(F)C(F)(F)C(F)(F)C(F)(F)C(F)(F)C(F)(F)Cl,inactive,–
N=C(N)C(F)(F)C(F)(F)C(F)(F)C(F)(F)C(F)(F)C(F)(F)C(F)(F)F,inactive,30 µM (active)
FC(F)(F)C(F)(F)C(F)(F)C(F)(F)C(F)(F)C(F)(F)C(F)(F)I,inactive,–
O=S(=O)(O)C(F)(F)C(F)(F)C(F)(F)C(F)(F)C(F)(F)C(F)(F)C(F)(F)F,inactive,–
FC(F)(F)C(F)(F)C(F)(F)CI,inactive,–
O=C(Cl)C(F)(F)C(F)(F)C(F)(F)C(F)(F)C(F)(F)C(F)(F)C(F)(F)C(F)(F)F,inactive,–
O=C(O)C(F)(F)C(F)(F)OC(F)(F)F,inactive,–
OCCCC(F)(F)C(F)(F)C(F)(F)C(F)(F)C(F)(F)C(F)(F)C(F)(F)F,–,15.8 µM (active) and 7.13 µM (active)
FC(F)(F)C(F)(F)C(F)(F)N(C(F)(F)C(F)(F)C(F)(F)F)C(F)(F)C(F)(F)C(F)(F)F,inactive,–
O=C(CC(=O)C(F)(F)C(F)(F)F)C(F)(F)F,inactive,–
C=CC(=O)OCC(F)(F)C(F)(F)C(F)(F)C(F)(F)C(F)(F)C(F)(F)C(F)(F)F,inactive,–
O=S(=O)(OCCOC(F)(F)F)C(F)(F)F,inactive,–
FC(F)(F)C(F)(F)C(F)(F)C(F)(F)C(F)(F)C(F)(F)C(F)(F)C(F)(F)F,inactive,–
CCCCCCCCC(F)(F)C(F)(F)C(F)(F)C(F)(F)C(F)(F)C(F)(F)F,inactive,–
O=C(O)C(F)(F)C(F)(F)C(F)(F)F,inactive,–
Cc1ccc(S(=O)(=O)OCC(F)(F)C(F)(F)C(F)(F)C(F)(F)C(F)(F)C(F)F)cc1,inactive,–

SMILES,outcome,AC50
FC(F)(I)C(F)(F)C(F)(F)C(F)(F)I,inactive,–
O=C(O)C(F)(F)C(F)(F)C(F)F,inactive,–
CC(C)(C)C(=O)CC(=O)C(F)(F)C(F)(F)C(F)(F)F,inactive,–
FC(F)(F)C(F)(F)C(F)(F)C(F)(F)C(F)(F)C(F)(F)C(F)(F)C(F)(F)CCS,inactive,–
O=C(O)C(F)(F)C(F)(F)C(F)(F)C(F)(F)F,inactive,–
CCCCC(CC)COP(=O)(O)OCC(CC)CCCC (stereo not given),inactive,20 µM (active)
C=C(C)C(=O)OCCC(F)(F)C(F)(F)C(F)(F)C(F)(F)C(F)(C(F)(F)F)C(F)(F)F,inactive,–
O=C(O)C(F)(OC(F)(F)C(F)(OC(F)(F)C(F)(OC(F)(F)C(F)(F)C(F)(F)F)C(F)(F)F)C(F)(F)F)C(F)(F)F (stereo not given),inactive,–
CCCCCCOC(=O)c1ccccc1O,–,18.7 µM (active) and 10.1 µM (active)
NC(=O)C(F)(F)C(F)(F)C(F)(F)C(F)(F)F,inactive,–
OCCCC(F)(F)C(F)(F)C(F)(F)F,inactive,–
C=CC(F)(F)C(F)(F)C(F)(F)C(F)(F)C(F)(F)C(F)(F)C(F)(F)C(F)(F)F,inactive,–
FC(F)(F)C(F)(F)C(F)(F)C(F)(F)C(F)(F)C(F)(F)C(F)(F)Br,inactive,–
FC(F)(Br)C(F)(F)C(F)(F)C(F)(F)C(F)(F)C(F)(F)Br,inactive,–
OCC(F)(F)C(F)(F)C(F)(F)C(F)(F)C(F)(F)C(F)(F)F,inactive,–
O=S(=O)(OCC(F)F)C(F)(F)F,inactive,–
O=C(O)C(F)(F)C(F)(F)C(F)(F)C(F)(F)C(F)(F)C(F)(F)C(F)(F)C(F)(F)C(F)(F)C(F)F,inactive,–
O=C(O)C(F)(F)C(F)(F)C(F)(F)C(F)(F)C(F)(F)C(F)(F)C(F)(F)C(F)(F)C(F)(F)C(F)(F)C(F)(F)C(F)(F)C(F)(F)F,inactive,–
C=CC(F)(F)C(F)(F)C(F)(F)C(F)(F)C(F)(F)C(F)(F)C(F)(F)C(F)(F)C=C,inactive,–
